# Measurements as given in PubChem BioAssay (NCI).
# Compounds without any hit were thinned out: in the full panel of roughly 79,000, 15% have a hit. Values without a mark were called inactive. The source made the active and inactive calls. Cut-off read from the data, not from the text of the source: active = growth inhibition above about 70%; inactive = the rest.
# Assays:
# [1] = NCI Yeast Anticancer Drug Screen. Data for the rad52 strain (AID 147);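 note: 0% = growth of vehicle-treated control cultures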; conditions: S. cerevisiae rad52 mutant growth inhibition, active compounds read high
# Summary of the method: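 Vehicle-treated cultures served as the reference for growth inhibition of compound-exposed yeast bearing a DNA repair mutation.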
# [2] = NCI Yeast Anticancer Drug Screen. Data for the rad50EPP+ strain (AID 151);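 note: 0% = growth of vehicle-treated control cultures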; conditions: S. cerevisiae rad50 mutant strain, active compounds read high
# Summary of the method: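 In this screen, rad50EPP+ yeast were exposed to compounds. Growth inhibition was scored against vehicle-treated controls.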
# [3] = NCI Yeast Anticancer Drug Screen. Data for the mgt1 strain (AID 153); conditions: S. cerevisiae mgt1 mutant growth inhibition, active compounds read high
# Summary of the method: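 mgt1 strain exposed; growth vs vehicle control recorded as inhibition.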
# [4] = NCI Yeast Anticancer Drug Screen. Data for the rad50 strain (AID 155);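 note: 0% = growth of vehicle-only cultures of the same strain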; conditions: S. cerevisiae rad50 strain growth inhibition, active compounds read high
# Summary of the method: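 Readout: growth inhibition relative to vehicle-treated cultures. Compound exposure was carried out in a genetically defined yeast strain deficient in DNA damage repair.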
# [5] = NCI Yeast Anticancer Drug Screen. Data for the mec2-1 strain (AID 157); conditions: S. cerevisiae mec2-1 strain, active compounds read high
# Summary of the method: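 Vehicle-treated cultures served as reference for growth inhibition of compound-exposed mec2-1 yeast.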
# [6] = NCI Yeast Anticancer Drug Screen. Data for the rad14 strain (AID 159);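 note: 0% = growth of vehicle-treated control cultures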; conditions: S. cerevisiae rad14 strain growth inhibition, active compounds read high
# Summary of the method: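 Growth inhibition vs vehicle controls; genetically altered yeast strain (DNA damage repair defect) treated with test compounds.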
# [7] = NCI Yeast Anticancer Drug Screen. Data for the sgs1 mgt1 strain (AID 161);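 note: 0% = growth of cultures given vehicle only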; conditions: S. cerevisiae sgs1 mgt1 strain, active compounds read high
# Summary of the method: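 Test agents were incubated with a DNA-repair-mutant yeast strain. Growth was then read and compared against vehicle-treated controls.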
# [8] = NCI Yeast Anticancer Drug Screen. Data for the CLN2oe strain (AID 163);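 note: 0% = growth of vehicle-only control cultures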; conditions: S. cerevisiae CLN2oe strain, active compounds read high
# Summary of the method: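 Inhibition relative to vehicle-treated yeast is reported. Cells: strain with genetic alteration in cell-cycle control, grown with compound.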
# [9] = NCI Yeast Anticancer Drug Screen. Data for the cln2 rad14 strain (AID 165);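 note: 0% = growth equal to vehicle treated cultures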; conditions: S. cerevisiae cln2 rad14 strain, active compounds read high
# Summary of the method: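 Each compound was tested on cln2 rad14 yeast. Inhibition of growth was calculated against vehicle-exposed controls.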
# [10] = NCI Yeast Anticancer Drug Screen. Data for the bub3 strain (AID 167); conditions: S. cerevisiae bub3 mutant strain, active compounds read high
# Summary of the method: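 Readout: yeast growth inhibition, expressed relative to vehicle-only wells. The test organism is a mutant strain from a panel with lesions in DNA repair or checkpoint genes.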
# [11] = NCI Yeast Anticancer Drug Screen. Data for the wt2 strain (AID 169);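 note: 0% = growth of vehicle-treated yeast cultures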; conditions: S. cerevisiae wt2 strain growth inhibition, active compounds read high
# Summary of the method: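 Inhibition of yeast growth was determined after compound treatment, normalised to controls receiving only vehicle.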
# [12] = NCI Yeast Anticancer Drug Screen. Data for the mlh1 strain (AID 171);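 note: 0% = growth of vehicle-treated control cultures of the same strain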; conditions: S. cerevisiae mlh1 strain growth inhibition, active compounds read high
# Summary of the method: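 Vehicle-normalised growth inhibition of a repair- or checkpoint-altered yeast strain following compound treatment.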
# [13] = NCI Yeast Anticancer Drug Screen. Data for the sgs1 strain (AID 173);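 note: 0% = growth of vehicle-only control cultures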; conditions: S. cerevisiae sgs1 mutant, active compounds read high
# Summary of the method: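 Screen format: yeast with repair or checkpoint alterations, compound exposure, growth read relative to vehicle.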
# [14] = NCI Yeast Anticancer Drug Screen. Data for the mlh1 rad18 strain (AID 175); conditions: S. cerevisiae mlh1 rad18 strain growth inhibition, active compounds read high
# Summary of the method: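 Vehicle-treated cultures served as the reference for growth inhibition in a yeast strain carrying DNA damage repair alterations exposed to each compound.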
# [15] = NCI Yeast Anticancer Drug Screen. Data for the rad18 strain (AID 177); conditions: S. cerevisiae rad18 mutant growth inhibition, active compounds read high
# Summary of the method: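 Test articles were incubated with altered yeast defective in DNA damage repair. Results are given as inhibition of growth versus vehicle.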
# [16] = at 5.0 µM (retest, dose inferred, filed as 0.5)
# [17] = at 50.0 µM (retest, dose inferred, filed as 5.0)
structure (smiles),measurement,setting,value
CCCCCCCCCCCC(O)S(=O)(=O)O (stereo not drawn),growth inhibition,[1]; at 1.2 µM,0%
same,growth inhibition,[1]; at 3.7 µM,0%
same,growth inhibition,[1]; at 11.0 µM,-3%
same,growth inhibition,[1]; at 33.0 µM,2%
same,growth inhibition,[1]; at 100.0 µM,55%
same,growth inhibition,[2]; at 1.2 µM,7%
same,growth inhibition,[2]; at 3.7 µM,3%
same,growth inhibition,[2]; at 11.0 µM,7%
same,growth inhibition,[2]; at 33.0 µM,15%
same,growth inhibition,[2]; at 100.0 µM,58%
same,growth inhibition,[3]; at 1.2 µM,-3%
same,growth inhibition,[3]; at 3.7 µM,0%
same,growth inhibition,[3]; at 11.0 µM,-2%
same,growth inhibition,[3]; at 33.0 µM,-1%
same,growth inhibition,[3]; at 100.0 µM,70% (active)
same,growth inhibition,[4]; at 1.2 µM,4%
same,growth inhibition,[4]; at 3.7 µM,3%
same,growth inhibition,[4]; [16],-13%
same,growth inhibition,[4]; at 11.0 µM,-2%
same,growth inhibition,[4]; at 33.0 µM,2%
same,growth inhibition,[4]; [17],20%
same,growth inhibition,[4]; at 50.0 µM,-3.6%
same,growth inhibition,[4]; at 100.0 µM,50%
same,growth inhibition,[5]; at 1.2 µM,-1%
same,growth inhibition,[5]; at 3.7 µM,0%
same,growth inhibition,[5]; [16],-17%
same,growth inhibition,[5]; at 11.0 µM,-2%
same,growth inhibition,[5]; at 33.0 µM,-1%
same,growth inhibition,[5]; [17],-23%
same,growth inhibition,[5]; at 50.0 µM,37.9%
same,growth inhibition,[5]; at 100.0 µM,74% (active)
same,growth inhibition,[6]; at 1.2 µM,3%
same,growth inhibition,[6]; at 3.7 µM,4%
same,growth inhibition,[6]; at 11.0 µM,2%
same,growth inhibition,[6]; at 33.0 µM,10%
same,growth inhibition,[6]; at 100.0 µM,95% (active)
same,growth inhibition,[7]; [16],-10%
same,growth inhibition,[7]; [17],17%
same,growth inhibition,[7]; at 50.0 µM,0.05%
same,growth inhibition,[8]; at 1.2 µM,-2%
same,growth inhibition,[8]; at 3.7 µM,-1%
same,growth inhibition,[8]; at 11.0 µM,-2%
same,growth inhibition,[8]; at 33.0 µM,-2%
same,growth inhibition,[8]; at 100.0 µM,66%
same,growth inhibition,[9]; [16],-5%
same,growth inhibition,[9]; [17],6%
same,growth inhibition,[9]; at 50.0 µM,-14.4%
same,growth inhibition,[10]; at 1.2 µM,1%
same,growth inhibition,[10]; at 3.7 µM,-1%
same,growth inhibition,[10]; [16],0%
same,growth inhibition,[10]; at 11.0 µM,-2%
same,growth inhibition,[10]; at 33.0 µM,0%
same,growth inhibition,[10]; [17],59%
same,growth inhibition,[10]; at 50.0 µM,7.55%
same,growth inhibition,[10]; at 100.0 µM,12%
same,growth inhibition,[11]; at 1.2 µM,-4%
same,growth inhibition,[11]; at 3.7 µM,-9%
same,growth inhibition,[11]; at 11.0 µM,-7%
same,growth inhibition,[11]; at 33.0 µM,-11%
same,growth inhibition,[11]; at 100.0 µM,98% (active)
same,growth inhibition,[12]; at 1.2 µM,0%
same,growth inhibition,[12]; at 3.7 µM,0%
same,growth inhibition,[12]; at 11.0 µM,-2%
same,growth inhibition,[12]; at 33.0 µM,3%
same,growth inhibition,[12]; at 100.0 µM,94% (active)
same,growth inhibition,[13]; at 1.2 µM,1%
same,growth inhibition,[13]; at 3.7 µM,-2%
same,growth inhibition,[13]; at 11.0 µM,-12%
same,growth inhibition,[13]; at 33.0 µM,6%
same,growth inhibition,[13]; at 100.0 µM,96% (active)
same,growth inhibition,[14]; [16],7%
same,growth inhibition,[14]; [17],39%
same,growth inhibition,[14]; at 50.0 µM,17.4%
same,growth inhibition,[15]; at 1.2 µM,1%
same,growth inhibition,[15]; at 3.7 µM,1%
same,growth inhibition,[15]; at 11.0 µM,-2%
same,growth inhibition,[15]; at 33.0 µM,-1%
same,growth inhibition,[15]; at 100.0 µM,90% (active)
